Screening data (PubChem BioAssay)
APP 5UTR inh: APP translation inhibition | SH-SY5Y APP 5'UTR-luciferase reporter, luminescence | inhibition, % at 2 µM | 190,000 compounds, 0.82% hits | AID 1285;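 active means inhibition above a set limit, derived from the sample mean plus 3 SD, cut at about 45% in these data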
Ba/F3 V617F tox: loss of viability in JAK2V617F-driven Ba/F3 cells; inhibition, % at 5.6 µM; 220,000 compounds, 1.1% hits; Ba/F3 EpoR-JAK2V617F viability, ATP luminescence;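 active means inhibition above the campaign mean plus 3 SD over all tested compounds, cut at about 24% in these data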;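 further: cytokine-independent growth of Ba/F3 cells driven by EpoR plus mutant JAK2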
aSyn 5UTR inh: MLPCN primary screen, SNCA 5' untranslated region. inhibition, % (tested at 7.5 µM). alpha-synuclein 5'UTR reporter, inhibitor activity. 300,000 compounds, 0.82% hits; in the data active means inhibition above about 60%;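 further: H4 neuroglioblastoma cells stably carrying SNCA 5'UTR luciferase fusion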
KLF5 inh: kruppel-like factor 5 inhibition. DLD-1 KLF5 promoter-luciferase reporter, luminescence. inhibition, % at 5 µM. 290,000 compounds, 0.23% hits. AID 1700;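 active means inhibition above a per-plate limit of that plate's mean compound inhibition plus 3 SD, cut at about 60% in these data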;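 further: higher means less KLF5 promoter-driven luciferase light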
BaF3 parental: reduces parental Ba/F3 cell viability, JAK2V617F counter-screen; CellTiter-Glo ATP luminescence; inhibition, % at 5.6 µM; 220,000 compounds, 1.1% hits;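 active means inhibition above a per-campaign cutoff, the mean inhibition of all tested compounds plus 3 SD, cut at about 27% in these data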
IEC-6 cytotox: kills IEC-6 intestinal cells in KLF5 counter-screen | IEC-6 cytotoxicity, luminescence viability | inhibition, % at 5 µM | 290,000 compounds, 0.78% hits; in the data active means inhibition above about 22%
Each line names hits and unclear results; the compound was inactive in the other large screens. A selection: hits, their analogues and other compounds. The true share with any hit is near 2.2%.

Cc1ccc(/C=N/NC(=O)Cc2ccc(Cl)cc2)c(O)c1	aSyn 5UTR inh 66.4 (no result: APP 5UTR inh, Ba/F3 V617F tox, BaF3 parental)
CNC(=O)CN(c1cccc(Br)c1)S(C)(=O)=O	none
C=CC[n+]1c(/C=C2\C=Cc3cc(C)ccc3N2CC)ccc2ccccc21	Ba/F3 V617F tox 100.3, aSyn 5UTR inh 67.2, BaF3 parental 80.4, IEC-6 cytotox 40.8
Cc1[nH]c(C)c(S(=O)(=O)N2CCCCC2C)c1C(=O)N1CCCC1 (configuration not stated)	none (no result: APP 5UTR inh, Ba/F3 V617F tox, BaF3 parental)
O=C(NCCC1=CCCCC1)C1CCC(CNc2nc(=S)[nH]c3ccccc23)CC1 (configuration not stated)	aSyn 5UTR inh 98.6
CC1=NN(C(N)=S)C(=O)C1N=Nc1ccc(F)cc1 (configuration not stated)	none (no result: APP 5UTR inh, Ba/F3 V617F tox, BaF3 parental)
O=C1N(c2ccccc2)C[C@@H]2C[C@@H](c3cccs3)N3CCC[C@@]123	none
C[C@@H](NC(=O)[C@@H]1Cc2ccccc2CN1C(=O)OC(C)(C)C)C(=O)NCC1CCCO1 (some centres not stated)	none (no result: APP 5UTR inh, Ba/F3 V617F tox, BaF3 parental)
Cc1cc(C)cc(N(C(=O)c2csnn2)C(C(=O)NC2CCCCC2)c2ccccn2)c1 (configuration not stated)	none (no result: APP 5UTR inh, Ba/F3 V617F tox, BaF3 parental)
CCN1C(=O)CS/C1=N\S(=O)(=O)c1ccc(Cl)cc1	none
CCc1ccc(CN2CCCC(C(=O)Nc3ccccc3-c3ccc(OC)cc3)C2)o1 (configuration not stated)	none (no result: APP 5UTR inh, Ba/F3 V617F tox, BaF3 parental)
CCOc1ccc(NC(=O)CN(C)C(=O)c2ccc(=O)[nH]c2)cc1OCC	none (no result: APP 5UTR inh, Ba/F3 V617F tox, BaF3 parental)
CC1(C)C2CCC1(CS(=O)(=O)NCc1ccc(S(N)(=O)=O)cc1)C(=O)C2 (configuration not stated)	none (no result: APP 5UTR inh, Ba/F3 V617F tox, BaF3 parental)
COc1ccc2cc[nH]c2c1	aSyn 5UTR inh 70.8
O=C(OCCN1C(=O)c2cccc3c(N4CCOCC4)ccc(c23)C1=O)c1ccc(Cl)cc1	APP 5UTR inh 50.5
CCOc1ccccc1C(=O)OCC(=O)NCC1CCCCC1	none (no result: APP 5UTR inh, Ba/F3 V617F tox, KLF5 inh, BaF3 parental, IEC-6 cytotox)
Cc1ccc(Oc2ccc(S(=O)(=O)N3CCOCC3)cc2C(N)=O)c(-n2nc3ccccc3n2)c1	APP 5UTR inh 45.6
Cc1ccc2c(c1)sc(=NC(=O)c1cccs1)n2C	aSyn 5UTR inh 85.4
CCn1c2ccccc2c2cc(/C=N/NC(=O)c3ccccc3C)ccc21	APP 5UTR inh 79.4
Cc1sc(N/N=C/c2cc([N+](=O)[O-])ccc2O)nc1-c1ccccc1	APP 5UTR inh 50.4
Cc1nc2ccccc2c(=O)n1/N=C/c1ccccc1	none
O=C(Nc1ccc(N2CCOCC2)cc1)c1cn2ccccc2n1	aSyn 5UTR inh 65.5
Cc1ccc(S(=O)(=O)/N=C2/C=C(Sc3ncn[nH]3)C(=O)c3ccccc32)c(C)c1	APP 5UTR inh 65.5, Ba/F3 V617F tox 53.8 (no result: aSyn 5UTR inh)
CCC1=Nc2cc(C(=O)NCc3ccco3)ccc2Sc2ccccc21	APP 5UTR inh 50.3, Ba/F3 V617F tox 30.2, BaF3 parental 32.3, IEC-6 cytotox 35.7
Cc1ccccc1OCC(=O)NNC(=O)Nc1ccccc1	none
Cc1ccc(N/C(N)=N/c2nc(C)cc(N3CCCCC3)n2)c(C)c1	Ba/F3 V617F tox 71, BaF3 parental 66
Cc1ccc(-n2nc3c(=O)n(CCCC(=O)NCCN4CCN(C)CC4)nc(C)c3c2C)cc1	none (no result: APP 5UTR inh, Ba/F3 V617F tox, BaF3 parental)
O=[N+]([O-])c1cc(Cl)cc(/C=N\Nc2ccccn2)c1O	aSyn 5UTR inh 90
O=C(CN1C(=O)c2ccccc2S1(=O)=O)N1CCN(c2ccccc2F)CC1	none
c1ccc(-c2nnc(-c3ccccn3)nc2NC2CCCCC2)cc1	APP 5UTR inh 76.7, Ba/F3 V617F tox 63.8, aSyn 5UTR inh 101.2, BaF3 parental 94.5
O=C(NCc1ccco1)c1sc(=S)n2c1[nH]c(=O)c1ccccc12	BaF3 parental 91
COC(=O)CCN(c1ccccc1)S(=O)(=O)c1cc(-c2cc(C)no2)ccc1OC	none (no result: APP 5UTR inh, Ba/F3 V617F tox, BaF3 parental)
O=C(c1nn2c(C(F)(F)F)cc(-c3cccs3)nc2c1Cl)N1CCCc2ccccc21	aSyn 5UTR inh 78
COc1ccccc1CCC(=O)OCC(=O)Nc1c(C)nn(-c2ccccc2)c1C	none (no result: APP 5UTR inh, Ba/F3 V617F tox, KLF5 inh, BaF3 parental, IEC-6 cytotox)
CCOC(=O)Cc1nnc(NC(=O)CSc2nc3ccccc3[nH]2)s1	none (no result: APP 5UTR inh)
O=C1C=CC(=O)N1c1ccc(OC(F)F)cc1	APP 5UTR inh 56 (no result: aSyn 5UTR inh)
COc1ccc(-n2ncc(N(C)n3cccc3)c(Cl)c2=O)cc1	none (no result: aSyn 5UTR inh)
CCC(=O)Nc1cccc(C(=O)/C=C/c2cc(Br)ccc2OC)c1	APP 5UTR inh 75
CC(C)(C)c1cc(Cl)c(O)c(NC(=S)NC(=O)c2cccnc2)c1	aSyn 5UTR inh 79.6
